Measured values taken from PubChem BioAssay (NCI).
This is part of a sample that, as a whole, favours compounds with a hit. Of some 83,000 tested, about 20% had one in any assay.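 Assay: single dose, 48 h. Readout: percent growth (0 = no net growth; negative = cell death). Active: <10.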 A number with no mark means an inactive call. Activity calls are given as the source filed them.

How the values were obtained:
Assay in all cases: NCI-60 one-dose screen, 48 h (100 = growth as untreated, 0 = no growth, -100 = all killed)
HCT-15 colon = details: 10 µM unless noted
HT29 colon = details: 10 µM unless noted
SNB-75 CNS = details: 10 µM unless noted
SNB-19 CNS = details: 10 µM unless noted
U251 CNS = details: 10 µM unless noted
PC-3 prostate = details: 10 µM unless noted
SK-MEL-5 melanoma = details: 10 µM unless noted
UACC-62 melanoma = details: 10 µM unless noted
LOX IMVI melanoma = details: 10 µM unless noted
SK-MEL-28 melanoma = details: 10 µM unless noted
SK-MEL-2 melanoma = details: 10 µM unless noted
SN12C renal = details: 10 µM unless noted
UO-31 renal = details: 10 µM unless noted
TK-10 renal = details: 10 µM unless noted
ACHN renal = details: 10 µM unless noted
CAKI-1 renal = details: 10 µM unless noted
A498 renal = details: 10 µM
HL-60(TB) leukemia = details: 10 µM unless noted
CCRF-CEM leukemia = details: 10 µM unless noted
EKVX NSCLC = details: 10 µM unless noted

| Structure (SMILES) | growth (HCT-15 colon) | growth (HT29 colon) | growth (SNB-75 CNS) | growth (SNB-19 CNS) | growth (U251 CNS) | growth (PC-3 prostate) | growth (SK-MEL-5 melanoma) | growth (UACC-62 melanoma) | growth (LOX IMVI melanoma) | growth (SK-MEL-28 melanoma) | growth (SK-MEL-2 melanoma) | growth (SN12C renal) | growth (UO-31 renal) | growth (TK-10 renal) | growth (ACHN renal) | growth (CAKI-1 renal) | growth (A498 renal) | growth (HL-60(TB) leukemia) | growth (CCRF-CEM leukemia) | growth (EKVX NSCLC) |
| --- | --- | --- | --- | --- | --- | --- | --- | --- | --- | --- | --- | --- | --- | --- | --- | --- | --- | --- | --- | --- |
| CCCCCCCC[N+](C)(CCCCCCCC)CCCCCCCC | -75% (active) | -100% (active) | -100% (active) | -89.6% (active) | -75% (active) | -91.3% (active) | -100% (active) | -94.5% (active) | -74.7% (active) | -100% (active) | -94.1% (active) | -86.5% (active) | -100% (active) | -100% (active) | -93.6% (active) | -98.6% (active) | -100% (active) | 32% | 85.7% | – |
| NC(=S)c1cn(C2OC(CO)C(O)C2O)c2ncnc(N)c12 (stereo unspecified) | -11.2% (active) | 2.78% (active) | -8.8% (active) | 9.97% (active) | -7.25% (active) | 6.45% (active) | -73.7% (active) | -77.1% (active) | -22.9% (active) | -40.3% (active) | -58.1% (active) | -10.5% (active) | -9.32% (active) | -29.5% (active) | -6.08% (active) | -36.6% (active) | -32.5% (active) | -72.9% (active) | -40.6% (active) | – |
| CC12CCC3C(CCC4=CC(=O)CCC43CF)C1CCC2=O (stereo unspecified) | 106% | 116% | 90.1% | 109% | 111% | 97.4% | 109% | 115% | 96.6% | 117% | 97.2% | – | 87.8% | 115% | 120% | 111% | – | – | 88.2% | 94.8% |
| COc1ccc(/C=C\c2cc(OC)c(OC)c(OC)c2)c(NS(=O)(=O)c2ccc(Cl)cc2)c1O | 13.4% | 17.1% | 18.9% | 53.4% | 12.3% | 26.1% | -1.82% (active) | 40.9% | 10.7% | 60.3% | 0.0535% (active) | 22.1% | 33.7% | 25.1% | 25.9% | 28.1% | -13% (active) | -38.8% (active) | 7.81% (active) | – |
| CN1C(=O)C(=Cc2cn(Cc3ccccc3)c3ccccc23)C(=O)N(C)C1=O | 93% | 89.5% | 60.1% | 90% | 82.8% | 84.8% | 63.4% | 34% | 82.6% | 99.3% | 81.5% | 103% | 54.3% | 4.63% (active) | 84.5% | 60.4% | -83.1% (active) | 64.4% | 92% | – |
| ClCCN(CCCl)c1ccc(/C=N/Nc2ncnc3nc[nH]c23)cc1 | 95% | 77.5% | 72.7% | 82% | 67.6% | 232% | 75% | 74% | 65.8% | 117% | – | 67.2% | 54.2% | 113% | 74.8% | 64% | 98.4% | 92% | 42.4% | 85.1% |
| CC(=O)O[C@H](C[C@H](C(C)C)N(C)C(=O)[C@@H](NC(=O)[C@H]1CCCCN1C)C(C)C)c1cccc(C(=O)N[C@@H](Cc2ccccc2)C[C@H](C)C(=O)O)n1 | 9.65% (active) | 2.72% (active) | 27.6% | 22.4% | 10.9% | 26.4% | -39.2% (active) | 36.3% | 14.6% | 65% | 30.4% | 22% | 39.4% | 69% | 35.3% | – | -13.2% (active) | -38.1% (active) | 5.5% (active) | – |
| CC(=O)OC1CCC2C3CCC4=C/C(=N/OC(=O)c5ccc(N(CCCl)CCCl)cc5)CCC4(C)C3CC(C)C12 (stereo unspecified) | 71.6% | 46.8% | 70.5% | 62.9% | 59.3% | 77.1% | 67.5% | 72.5% | 15.5% | 108% | 104% | 72.6% | -32% (active) | 92.6% | 58.1% | – | 63.3% | 33.7% | 14.8% | – |
| CC(=O)O[C@H]1CC[C@]2(C)[C@H]3CC[C@]4(C)[C@@H](OC(C)=O)CC[C@H]4[C@@H]3[C@@H](C)[C@]2(O)C1 | 108% | 106% | 92.5% | 111% | 111% | 89.6% | 106% | 98.4% | 96.8% | 117% | 99.1% | 101% | 88.7% | 112% | 112% | – | 105% | – | 93.1% | – |
| CC[C@H](C)[C@H](NC(=O)c1ccccn1)C(=O)N(C)[C@H](C[C@@H](OC(C)=O)c1nc(C(=O)N[C@@H](Cc2ccccc2)C[C@H](C)C(=O)OC)cs1)C(C)C | 13.5% | 2.48% (active) | 5.57% (active) | 52.4% | 16.1% | 24.5% | -22.6% (active) | 13.1% | 29.1% | 53.2% | -8.78% (active) | 46.9% | 42.2% | – | 40.2% | – | -5.19% (active) | -21.2% (active) | 7.71% (active) | – |
| COC(=O)[C@@]1(O)C[C@H]2O[C@]1(C)n1c3ccccc3c3c4c(c5c6ccccc6n2c5c31)C(=O)NC4 | -29.3% (active) | -24.6% (active) | -97.1% (active) | -27.9% (active) | -67.1% (active) | -50.3% (active) | -89.4% (active) | -47.4% (active) | -69.2% (active) | -58.9% (active) | – | – | -57.9% (active) | -86.3% (active) | -27.3% (active) | -97.5% (active) | -96.6% (active) | -44.5% (active) | 0.604% (active) | -30.9% (active) |
| O=C(O)c1ccc([S-])cc1.[Au+].c1ccc(CN2[CH-]N(Cc3ccccc3)C(c3ccccc3)=C2c2ccccc2)cc1 | -89.3% (active) | -24.7% (active) | -9.88% (active) | -66.8% (active) | -82.5% (active) | -25.6% (active) | -92.9% (active) | -51.6% (active) | -78.9% (active) | -20.2% (active) | -43.2% (active) | -67.8% (active) | -79.4% (active) | -61.7% (active) | -65.7% (active) | – | -33.8% (active) | – | 1.41% (active) | – |
| O=C(Nc1ccc([N+](=O)[O-])cc1)C(Cl)(Cl)Cl | 80.8% | 101% | 96.6% | 94.7% | 93.9% | 95.1% | 99.4% | 84.9% | 63.3% | 103% | 102% | 95.3% | 87.3% | 113% | 86.9% | 83.3% | – | 108% | 101% | – |
| CCN(CCO)C(Cc1ccccc1)c1ccccc1 (stereo unspecified) | 94.3% | 98.5% | 99.8% | 119% | 115% | 94.9% | 104% | 107% | 92.6% | 101% | 105% | 102% | 94% | 101% | 108% | – | 96.3% | 111% | 2.74% (active) | – |
| COc1ccc(/C=C\c2cc(OC)c(OC)c(OC)c2)c(NS(=O)(=O)c2ccc(C)cc2)c1O | 15.1% | 17.4% | 41.6% | 48.1% | 20.7% | 36.3% | -42.3% (active) | 53% | 18.3% | 61.7% | -6.34% (active) | 35.6% | 53.4% | 65.2% | 23.7% | 19.8% | – | 9.18% (active) | 21.9% | – |
